In ChEMBL document CHEMBL4513216, “Probing the Open Global Health Chemical Diversity Library for Multistage-Active Starting Points for Next-Generation Antimalarials” (ACS Infect Dis, 2020):
Screen size: about 65,000 compounds; about 2,100 (3.2%) showed an effect of 50% or more. The median lay at about -52%. The list comes from a sample in which strong results are over-represented; it also holds similar structures and randomly drawn compounds.

tested on: Plasmodium falciparum; assay: Screen against P. falciparum Asexual Blood Stage (ABS), at 5uM; assay type: functional, Dd2; details: tested at 5 uM

| Structure (SMILES) | INHIBITION |
| --- | --- |
| CCc1cnc(N)nc1NCCN1CCCCC1 | 51.1% |
| CC(=O)c1c(C)nn(CC(=O)Nc2ccc(Br)cc2)c1C | 66.7% |
| Clc1cccc(N2CCC(NCc3cc[nH]n3)C2)c1 (stereo not given) | -39.8% |
| CNc1nc(N2CCN(CC=C(C)C)C(CCO)C2)nc2c1CCC2 (stereo not given) | -7.97% |
| Cn1nc(COc2cccnc2)c2c1CCN(CC1CC1)C2 | -64% |
| CC(NCc1ccc(C(C)(C)C)cc1)c1ccc(S(C)(=O)=O)cc1 (stereo not given) | -7.37% |
| Cc1ccc(-c2noc(CN3CCOC(Cn4cccn4)C3)n2)cc1 (stereo not given) | -105% |
| Cc1ccc(CN(Cc2ccccn2)C(=O)[C@H]2CC[C@@H](N)C2)s1 | -57.1% |
| Cc1ccc(C(CNCC2CC2)N2CCOCC2)s1 (stereo not given) | 26.8% |
| CC(C)c1nnc2n1CCN(Cc1ncc(-c3ccccc3)o1)C2 | 62% |
| CCc1cccc(N2CCC(NC(=O)C3CCC3)CC2)c1 | -52.2% |
| Cc1cc(C)cc(CNc2ccc(C(=O)NC(C)CO)cc2)c1 (stereo not given) | -96.7% |
| N#Cc1cnc(NCCCN2C(=O)COc3ccccc32)c(Cl)c1 | -73.7% |
| CCCn1ncc(-c2ccnc(NC3CC(C)(C)NC(C)(C)C3)n2)c1C | 67.2% |
| COc1cc(N2C[C@H]3CCC[C@@H](CN4CCCC4)[C@H]3C2)ncn1 | -13.2% |
| CC1COC2(CCN(C(=O)Cc3ccncc3)CC2)C1 (stereo not given) | -78.3% |
| CCc1nc(C2CCCN2Cc2nc(C(C)(C)C)no2)no1 (stereo not given) | -105% |
| Cc1cc(CN2C[C@@H](C)[C@@]3(CCN(C)C3=O)C2)oc1C | -1.06% |
| Cc1ccc(NC2CCN(C(=O)COCC3CC3)CC2)nn1 | -61.2% |
| CN(C)[C@@H]1CO[C@H](CNC(=O)Nc2ccccc2)[C@H]1O | -60.7% |
| Cc1cccc(CN2CCC3(CC(C(=O)NCC(C)C)=NO3)C2)c1 (stereo not given) | -93.1% |
| O=C(N[C@@H]1CNCCC[C@H]1O)c1ccc(OCCN2CCCC2)cc1 | -65.9% |
| CCOCCN1CCN(C=C2NN=C(c3occc3C)O2)CC1 | -7.75% |
| Cc1cc(CN(C)C2CCCN(Cc3noc(C)n3)C2)no1 (stereo not given) | -90.9% |
| CN(Cc1ccccc1)CC(O)Cn1cnc2ccsc2c1=O (stereo not given) | 19% |
| COc1ccccc1C(NCc1ccc(SC)cc1)c1nccn1C (stereo not given) | 69.7% |
| CC1CN(c2ncccc2C(=O)Nc2cccc3c2CCCC3)CCN1 (stereo not given) | 10.3% |

| Structure (SMILES) | INHIBITION |
| --- | --- |
| COc1ccc(CNCCn2c(C)nc3ccccc32)cc1O | -82.4% |
| OCCN(CCO)Cc1ccc(Br)c2cccnc12 | -26.05% |
| CN(C)C(=O)N1CCC(C2C(=O)Nc3ccccc32)CC1 (stereo not given) | 60% |
| NC(CC1CCCC1)c1ccc(Oc2ccccc2)cc1 (stereo not given) | 79.9% |
| OC1(CN2CCN(c3cccc(C(F)(F)F)c3)CC2)CNCCOC1 (stereo not given) | 57% |
| Cc1nc(Oc2ccccc2Cl)sc1C(=O)O | -103% |
| CCCN1CCC(CNC(=O)C2(c3ccccc3)CCC2)C1 (stereo not given) | 66.3% |
| CCCN1C[C@@H]2CC[C@H]1CN(Cc1cccc(-n3cccn3)c1)C2 | 46.5% |
| O=C(Nc1ccccc1)c1n[nH]c(-n2cnnc2)n1 | -64.6% |
| Cc1cccc(CN2CCC3(CCCN(C(=O)N(C)C)C3)C2=O)n1 (stereo not given) | -86.4% |
| O=C(N1CCOCC1)[C@@]12CCO[C@@H]1CCN(Cc1cccc(F)c1)C2 | -26.7% |
| COc1ccc(CN2CCc3ncnc(C4CC4)c3CC2)cc1 | -30.4% |
| CCOCC(=O)N1Cc2nnn(C)c2C(COCc2ccccn2)C1 (stereo not given) | -123% |
| COc1ccc(C(C)N(C)Cc2nc3c(cnn3C)c(=O)[nH]2)cc1 (stereo not given) | 57.6% |
| CCCc1cc(NCCN2CCNC2=O)n2nccc2n1 | -34.9% |
| NC(=O)CCC1CCCN(Cc2cnc(N3CCCCC3)nc2)C1 (stereo not given) | -84.4% |
| CC(C)CC(C)NC1CCN(c2ccc(-c3cscn3)cc2)CC1 (stereo not given) | -115% |
| Oc1ccc2oc3c(c2c1CN1CCOCC1)CCCC3 | 19.1% |
| Cc1ccsc1CN(c1nc(CCN)nc2ccccc12)C1CC1 | 51.4% |
| O=C(O)CCCC(=O)Nc1cnn(COc2ccc(F)cc2Cl)c1 | -39.2% |
| CC(C)c1nn(C)c(N2CCOCC2)c1CNCc1cscn1 | -72.2% |
| CCOC(=O)CCN(Cc1cccnc1)C(=O)c1cc(Cl)c[nH]1 | -43.4% |
| CCCN1CCC(CNC(=O)C2(c3cc(C)cc(C)c3)CCC2)C1 (stereo not given) | 41.6% |
| COc1ccccc1N1CCC(NCc2c(C)noc2C)C1 (stereo not given) | 28.4% |
| CC(C)(C)NC(=O)Cn1c(=O)n(Cc2ccco2)c2ncccc21 | -56.2% |
| Cc1cnc(CN(Cc2cccc(O)c2)CC2CC2)cn1 | -23.7% |
| COC(=O)c1ccccc1C(=O)N(CCN(C)C)Cc1sccc1C | 18.3% |

| Structure (SMILES) | INHIBITION |
| --- | --- |
| OC1CCN(c2ccnc(NCCc3ccccc3Cl)n2)CC1 | -50.8% |
| CCc1nc2n(n1)CC(NCc1nnc(C(C)C)o1)CC2 (stereo not given) | -107% |
| CC(C)Oc1cc(N2C[C@H](C3CC3)[C@@H](N)C2)nc(N)n1 | -211% |
| O=C(NC1CCCN(CCCc2ccccc2)C1)c1ccc(Cl)s1 (stereo not given) | 60.9% |
| Cc1cc(-c2cccc3c2CCNC3)cnc1-n1cnnc1 | -24.9% |
| c1cnc(Nc2cc(CCC3CCNCC3)ccn2)cn1 | -32% |
| CCn1cc2c(n1)CN(Cc1sccc1C)CC2COCC1CC1 (stereo not given) | -6.58% |
| CCOc1ccc(C(=O)Nc2c(C)nc3ccccn3c2=O)cc1 | -144% |
| O=C(N[C@@H]1CCCNC1)C1(Oc2ccc(Cl)cc2)CCNCC1 | -14.3% |
| Cc1cc(C)nc(NCCC(=O)NCCn2ccnc2C)n1 | -55.9% |
| Cc1noc([C@@H]2C[C@H]3OCC[C@H]3N(Cc3sccc3C)C2)n1 | -15.2% |
| CCc1nnc2n1CCN(Cc1ncc(-c3ccccc3)o1)C2 | 46.9% |
| Cc1cccc(N2CCC3(CCN(Cc4ccccn4)CC3)CC2)n1 | 63.8% |
| CCC(=O)N1CCN(C(=O)CCn2cccn2)CC1 | -114% |
| Cc1nc(CCCNC(=O)Nc2ccc(F)cc2F)n[nH]1 | -12.9% |
| CC(C)c1nnc(CN2CCCC(Cn3cncn3)C2)o1 (stereo not given) | 53.1% |
| Cc1cccc(CSc2ncc(Br)c(C(=O)O)n2)c1 | -52.3% |
| Cc1nc(CN2CCCCC2Cn2cncn2)nc2ccccc12 (stereo not given) | -50.6% |
| c1cc2c(cc1CSCc1noc(C3CC3)n1)OCCO2 | -17% |
| Cc1csc(C(=O)N2CCC(O)(CN3CCc4ccccc4C3)C2)c1 (stereo not given) | -1.9% |
| Cc1cc2c(cc1Cl)C=CC1(CCN(CC(=O)NC3CCCC3)CC1)O2 | 32.7% |
| c1csc(-c2noc(CNCCn3cccn3)n2)c1 | -114% |
| Cc1cc(C)n(CC2CCCN2Cc2ncc(C(C)(C)C)o2)n1 (stereo not given) | -80.1% |
| CN(C)c1nc(NCCc2ccccn2)ncc1F | -447% |
| CCCN1C[C@@H]2CC[C@H]1CN(Cc1ccc(-n3cccn3)cc1)C2 | 30.8% |
| CN(C)CC1CSCCCN1C(=O)c1ccc(-n2cccc2)cc1 (stereo not given) | 63% |
| Cc1nccn1CCC1CCCCN1Cc1ccc(O)cc1Cl (stereo not given) | 24.6% |

| Structure (SMILES) | INHIBITION |
| --- | --- |
| O=C(c1cccn1-c1ccc2c(c1)OCCO2)N1CCCC1 | 9.62% |
| CC(C)c1nn(C)c(Cl)c1CNCc1cccnc1N(C)C | -8.45% |
| CCc1nn(-c2cc(Oc3cc(C)ccc3C)ncn2)c(N)c1C#N | -64% |
| O=C(C1CCC2(CCN(c3nncs3)CC2)CO1)N1CCCC1 (stereo not given) | 13.3% |
| COc1cc(N2C[C@@H]3COC[C@]3(COc3ncccc3F)C2)ncn1 | -25.8% |
| Cc1cc(S(=O)(=O)N2CCC(N3CCC(O)C3)CC2)c(Cl)cc1Cl (stereo not given) | 69.3% |
| CN(Cc1ccco1)[C@@H]1CN(Cc2cccs2)C[C@@H]2CCCO[C@@H]21 | 65.3% |
| OCCN1CCN(Cc2cnc3c(-c4ccccc4)cnn3c2)CC1 | 20.3% |
| NC(=O)c1ccc(CN2C(=O)C3(CCNCC3)Nc3ccccc32)cc1 | -3.53% |
| CC(=O)N1CCC(NCc2cccnc2N(C)Cc2ccccc2)CC1 | -57.8% |
| CCOc1ccc(N(C)Cc2nnc(C)o2)cc1 | 27.1% |
| CN(CCn1cccn1)S(=O)(=O)c1ccc(C#N)cc1 | -48.4% |
| Cc1ccc(-c2cn[nH]c2C2CCCN(c3ncccn3)C2)cc1 (stereo not given) | -1.86% |
| OCC1COCCN(Cc2cc(C3CCCCC3)no2)C1 (stereo not given) | -122% |
| CN(C)CCn1ccnc1C1CCCN(c2cc(N)ncn2)C1 (stereo not given) | -52.8% |
| Fc1ccc(CN2CCCC3(COCCN(Cc4c[nH]nn4)C3)C2)cc1 (stereo not given) | 61.7% |
| CCc1cc(N[C@@H]2C[C@@H]3CC[C@H]2C3)n2nccc2n1 | -125% |
| CN1CCCCC1c1ncc2c(n1)CCN(Cc1ccc(Cl)c(F)c1)C2 (stereo not given) | 65.6% |
| Cc1cccc(CN2CCc3nnc(CN(C)C)n3CC2)n1 | -108% |
| Cc1cc(NCc2ccc(C#N)cc2)n2nc(C)cc2n1 | -88.7% |
| O=C(NCCN1CCCC1)C1(c2ccc(Cl)cc2)CCOCC1 | 63.7% |
| CC(C)(CO)CCCNC(=O)NC1(c2cccc(F)c2)CC1 | -79.4% |
| Clc1ccc(C2(NCc3noc(C4CC4)n3)CCC2)cc1 | 16.7% |
| O=C(CCNCc1cccc(O)c1)N1CCc2sccc2C1 | 52.1% |
